According to PubChem BioAssay AID1159580 (chemical genetic matrix, 2015):
Among all 5,500 compounds or so, about 2,000 (36%) were called active. Roughly 18% stayed inconclusive and do not appear here. No stated cut-off is given here; in the data, active means normalized growth mostly below about 0.91 (no sharp cut-off); inconclusive means no clear call, values can overlap the other calls; inactive means mostly above about 0.92. The list shows a part of the results.

Assay: chemical genetic growth profiling, strain panel (AID 1159580);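 further: tested at 20 µM; growth read once vehicle control cultures reached saturation at 30 °C; 1 = growth at the plate median or of vehicle wells; lower values mean less growth of the strain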
Conditions: S. cerevisiae deletion strains, growth OD

Measured: normalized growth

O=C1c2ccccc2-c2cccc3cccc1c23
inactive: locus YAL021C, strain ccr4, active compounds read low 0.946 | locus YAL030W, strain snc1, active compounds read low 0.954 | locus YBR171W, strain sec66, active compounds read low 0.964 | locus YCR088W, strain abp1, active compounds read low 1.01 | locus YDL005C, strain med2, active compounds read low 0.961 | locus YDL040C, strain nat1, active compounds read low 0.974 | locus YDR001C, strain nth1, active compounds read low 0.988 | locus YDR069C, strain doa4, active compounds read low 0.905 | locus YDR159W, strain sac3, active compounds read low 0.881 | locus YDR297W, strain sur2, active compounds read low 0.965 | locus YDR334W, strain swr1, active compounds read low 0.923 | locus YDR335W, strain msn5, active compounds read low 0.952 | locus YEL003W, strain gim4, active compounds read low 0.967 | locus YEL037C, strain rad23, active compounds read low 0.945 | locus YEL061C, strain CIN8 (second series), active compounds read low 0.953 | locus YER015W, strain faa2, active compounds read low 0.939 | locus YER016W, strain bim1, active compounds read low 0.977 | locus YER111C, strain swi4, active compounds read low 0.968 | locus YGL167C, strain pmr1, active compounds read low 0.97 | locus YGL227W, strain vid30, active compounds read low 0.99 | locus YHR027C, strain rpn1, active compounds read low 0.956 | locus YJL115W, strain asf1, active compounds read low 0.91 | locus YJL129C, strain trk1, active compounds read low 1.02 | locus YJL154C, strain vps35, active compounds read low 0.988 | locus YKR026C, strain gcn3, active compounds read low 0.965 | locus YKR091W, strain srl3, active compounds read low 0.977 | locus YLL026W, active compounds read low 0.932 | locus YLL041C, strain sdh2, active compounds read low 0.994 | locus YLR342W, strain FKS1, active compounds read low 0.966 | locus YLR357W, strain rsc2, active compounds read low 0.985 | locus YLR370C, strain arc18, active compounds read low 0.931 | locus YLR384C, strain iki3, active compounds read low 0.978 | locus YML120C, strain ndi1, active compounds read low 0.949 | locus YMR125W, strain sto1, active compounds read low 0.9 | locus YMR129W, active compounds read low 0.973 | locus YMR205C, strain PFK2, active compounds read low 0.935 | locus YMR231W, strain pep5, active compounds read low 0.954 | locus YNL209W, strain ssb2, active compounds read low 0.928 | locus YNL322C, strain KRE1 (second series), active compounds read low 0.966 | locus YNR049C, strain mso1, active compounds read low 0.986 | locus YOR001W, strain rrp6, active compounds read low 0.911 | locus YOR080W, strain dia2, active compounds read low 0.981 | locus YOR265W, strain rbl2, active compounds read low 0.967 | locus YPL240C, strain hsp82, active compounds read low 0.979
active: locus YAL026C, strain drs2, active compounds read low 0.896 | locus YBL061C, strain skt5, active compounds read low 0.88 | locus YBR009C, strain hhf1, active compounds read low 0.849 | locus YBR023C, strain chs3, active compounds read low 0.855 | locus YBR231C, strain swc5, active compounds read low 0.78 | locus YBR279W, strain paf1, active compounds read low 0.884 | locus YCL011C, strain gbp2, active compounds read low 0.874 | locus YCL016C, strain dcc1, active compounds read low 0.823 | locus YCL061C, strain MRC1, active compounds read low 0.867 | locus YCL069W, strain vba3, active compounds read low 0.924 | locus YDR137W, strain rgp1, active compounds read low 0.756 | locus YDR195W, strain ref2 1.44 [resistant] | locus YDR392W, strain spt3, active compounds read low 0.483 | locus YER155C, strain BEM2 (second series), active compounds read low 0.716 | locus YFR010W, strain ubp6, active compounds read low 0.833 | locus YGL173C, strain kem1, active compounds read low 0.853 | locus YGL240W, strain doc1, active compounds read low 0.868 | locus YGL253W, strain hxk2, active compounds read low 0.822 | locus YHR013C, strain ard1, active compounds read low 0.737 | locus YHR142W, strain chs7, active compounds read low 0.62 | locus YJL092W, strain hpr5, active compounds read low 0.899 | locus YJL095W, strain BCK1 (second series), active compounds read low 0.854 | locus YJL164C, strain tpk1, active compounds read low 0.868 | locus YJL166W, strain qcr8, active compounds read low 0.841 | locus YKL160W, strain elf1, active compounds read low 0.829 | locus YLL001W, strain dnm1, active compounds read low 0.89 | locus YLR027C, strain aat2, active compounds read low 0.875 | locus YLR221C, strain rsa3, active compounds read low 0.875 | locus YLR258W, strain gsy2, active compounds read low 0.9 | locus YLR262C, strain YPT6 (second series), active compounds read low 0.747 | locus YLR320W, strain mms22, active compounds read low 0.714 | locus YMR058W, strain fet3, active compounds read low 0.746 | locus YNL071W, strain lat1, active compounds read low 0.685 | locus YNL248C, strain rpa49, active compounds read low 0.677 | locus YOR070C, strain gyp1, active compounds read low 0.904 | locus YOR083W, strain WHI5, active compounds read low 0.786 | locus YOR106W, strain vam3, active compounds read low 0.693 | locus YOR270C, strain vph1, active compounds read low 0.341 | locus YOR290C, strain snf2, active compounds read low 0.856 | locus YPL051W, strain arl3, active compounds read low 0.739 | locus YPL078C, strain atp4, active compounds read low 0.787 | locus YPL106C, strain sse1, active compounds read low 0.74
